Assay results from PubChem BioAssay (NCATS).
Records with an inconclusive call do not appear. Where a call stands in place of a potency, no number is given. Activity calls are given as the source filed them. The call rests on the fitted dose curve; in most records, active means well fitted inhibition curve with a large enough effect; inconclusive means small, poorly fitted or top-dose-only effect; inactive means flat fitted curve, though single readings scatter.

Columns and labels:
Experiment in all cases: qHTS profiling for inhibitors of Plasmodium falciparum proliferation (AID 504749); further: nearly all actives have a fitted effect of over 60% in size
Settings in all cases: P. falciparum in erythrocytes, SYBR Green DNA, 72 h; series mostly up to 28.7 µM
CP247 = tested on: CP247
Outline: (§1)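 Fluorescence of SYBR Green-bound parasite DNA, read at 485/535 nm, served as the growth measure. Infected erythrocytes were cultured with compound 72 h; artemisinin (0.29 uM) and DMSO wells defined the normalization range.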

CP260 = tested on: CP260
Outline: as §1

CP262 = tested on: CP262
Outline: as §1

CP250 = tested on: CP250
Outline: as §1

CP252 = tested on: CP252
Outline: as §1

CP256 = tested on: CP256
Outline: as §1

CP265 = tested on: CP265
Outline: as §1

CP266 = tested on: CP266
Outline: as §1

CP268 = tested on: CP268
Outline: as §1

CP269 = tested on: CP269
Outline: as §1
Potency means the concentration at half of the fitted maximal effect.

Row | SMILES | Potency (CP247) | Potency (CP260) | Potency (CP262) | Potency (CP250) | Potency (CP252) | Potency (CP256) | Potency (CP265) | Potency (CP266) | Potency (CP268) | Potency (CP269)
1 | Oc1ccc(C(O)CNCCCCCCNCC(O)c2ccc(O)c(O)c2)cc1O (stereo unspecified) | 11.2 µM (active) | 7.94 µM (active) | inactive | – | – | – | – | – | – | –
2 | CCCc1c(OCCCCc2nn[nH]n2)ccc(C(C)=O)c1O | – | – | inactive | inactive | inactive | inactive | inactive | inactive | inactive | inactive
3 | CCOc1nc2cccc(C(=O)O)c2n1Cc1ccc(-c2ccccc2-c2nn[nH]n2)cc1 | inactive | inactive | inactive | inactive | – | inactive | inactive | inactive | – | –
4 | CSc1ccc2c(c1)C(N1CCN(C)CC1)Cc1ccccc1S2 (stereo unspecified) | – | 10 µM (active) | inactive | inactive | – | inactive | inactive | inactive | – | –
5 | CSc1ccc2c(c1)N(CCC1CCCCN1C)c1ccccc1S2 (stereo unspecified) | – | 7.94 µM (active) | – | – | – | – | – | inactive | – | 10.7 µM (active)
6 | CN1CCN(C2Cc3ccccc3Sc3ccc(Cl)cc32)CC1 (stereo unspecified) | inactive | – | inactive | inactive | inactive | inactive | inactive | inactive | – | inactive
7 | [Cl][In]([Cl])[Cl] | – | – | inactive | – | inactive | – | – | – | – | –
8 | CN(C)CCCN1c2ccccc2Sc2ccc(Cl)cc21 | inactive | – | inactive | – | – | inactive | – | inactive | – | –
9 | CN(C)CCN(Cc1ccccc1)c1ccccn1 | inactive | – | inactive | inactive | – | inactive | – | inactive | – | inactive
10 | O=S(=O)(O)NC1CCCCC1 | inactive | inactive | inactive | – | inactive | inactive | inactive | inactive | inactive | inactive
11 | CC(C(O)c1ccc(O)cc1)N1CCC(Cc2ccccc2)CC1 (stereo unspecified) | – | – | – | – | – | – | – | – | 15.1 µM (active) | 12 µM (active)
12 | COC(=O)C1=C(C)NC(C)=C(C(=O)OC)C1c1ccccc1[N+](=O)[O-] | – | – | inactive | – | inactive | inactive | inactive | inactive | inactive | inactive
13 | CC(=O)NC(Cc1ccccc1)C(=O)O (stereo unspecified) | – | inactive | inactive | inactive | inactive | inactive | inactive | inactive | inactive | inactive
14 | CCN(CC)CCNC(C(=O)OCCC(C)C)c1ccccc1 (stereo unspecified) | inactive | – | inactive | inactive | – | – | 8.91 µM (active) | inactive | – | –
15 | Cc1ccc2nc(N)[nH]c(=O)c2c1Sc1ccncc1 | – | 11.2 µM (active) | – | 2.24 µM (active) | 1.58 µM (active) | 10 µM (active) | 10 µM (active) | inactive | – | –
16 | OCc1cc(C(O)CNCCCCCCOCCCCc2ccccc2)ccc1O (stereo unspecified) | inactive | – | – | inactive | inactive | – | inactive | inactive | inactive | inactive
17 | CCOC(CN1CCN(CC(C)C(=O)c2ccccc2)CC1)c1ccccc1 (stereo unspecified) | – | inactive | inactive | inactive | inactive | inactive | – | inactive | inactive | inactive
18 | O=C(O)[C@@H]1CSCN1 | – | inactive | inactive | inactive | inactive | inactive | inactive | – | inactive | inactive
19 | COc1ccc2[nH]c(S(=O)Cc3ncc(C)c(OC)c3C)nc2n1 (stereo unspecified) | 11.2 µM (active) | – | inactive | – | – | – | – | – | inactive | inactive
20 | Nc1ccc(S(=O)(=O)Nc2ccc(Cl)nn2)cc1 | – | inactive | – | – | – | – | – | inactive | inactive | inactive
21 | CN1CCCCC1CCN1c2ccccc2Sc2ccc(S(C)=O)cc21 (stereo unspecified) | inactive | – | inactive | – | inactive | – | – | inactive | – | –
22 | OCCN1CCN(CCCN2c3ccccc3Sc3ccc(Cl)cc32)CC1 | 2.51 µM (active) | 3.16 µM (active) | – | – | 3.55 µM (active) | 3.98 µM (active) | 3.55 µM (active) | inactive | – | –
